# Assay results: the supplement of paper PMC10849652
# Of roughly 8,800 targets only a part is listed; those with a hit were picked by preference. About 0.5% of all pairs of compound and target were hits. Values without a mark were called inactive.
# Legend:
# Assay in all cases: log2 fold change, soluble protein after heating vs DMSO (PISA); higher = thermal stabilisation; K562 lysate, 10 uM; active = over 0.2 and 3.5 SD of the protein, either way, in both replicates (recomputed)
# nilotinib = compound: Cc1cn(-c2cc(NC(=O)c3ccc(C)c(Nc4nccc(-c5cccnc5)n4)c3)cc(C(F)(F)F)c2)cn1 [nilotinib]
# How it was run: (§1)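 Soluble protein was defined as the supernatant remaining after 21,000xg for 90 min, following pooling of heated aliquots and adjustment to 0.5% NP-40 at 4°C. Before that, crude K562 extract at 1 mg/mL protein in PBS pH 7.4 with 1 mM MgCl2 was treated with 10 μM compound for 30 min and heated for 3 min across 48°C-58°C. Quantification used TMTpro 16plex LC-MS/MS with channel sums equalised, and values are log-two fold changes in thermal stability relative to solvent controls from duplicates.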
# [1] = compound: Cc1nc(Nc2n[nH]c3c2CN(C(=O)N[C@H](CN(C)C)c2ccccc2)C3(C)C)c2sccc2n1
# How it was run: as §1
# dasatinib = compound: Cc1nc(Nc2ncc(C(=O)Nc3c(C)cccc3Cl)s2)cc(N2CCN(CCO)CC2)n1 [dasatinib]
# How it was run: as §1
# [2] = compound: Cc1ncc(-c2ccnc(Nc3ccc(S(C)(=O)=O)cc3)n2)n1C(C)C
# How it was run: as §1
# [3] = compound: Cn1cc(-c2ccc3c(c2)CCN3C(=O)Cc2cccc(C(F)(F)F)c2)c2c(N)ncnc21
# How it was run: as §1
# quisinostat = compound: Cn1cc(CNCC2CCN(c3ncc(C(=O)NO)cn3)CC2)c2ccccc21 [quisinostat]
# How it was run: as §1
# tipifarnib = compound: Cn1cncc1[C@@](N)(c1ccc(Cl)cc1)c1ccc2c(c1)c(-c1cccc(Cl)c1)cc(=O)n2C [tipifarnib]
# How it was run: as §1
# [4] = compound: NC(=O)Nc1cc(-c2cccc(F)c2)sc1C(=O)N[C@H]1CCCNC1
# How it was run: as §1
# [5] = compound: NC(=O)c1cnc(N[C@@H]2CCCC[C@@H]2N)nc1Nc1cccc(-n2nccn2)c1
# How it was run: as §1
# [6] = compound: NC1(c2ccc(-c3nc4ccn5c(=O)[nH]nc5c4cc3-c3ccccc3)cc2)CCC1
# How it was run: as §1
# [7] = compound: NCC(=O)Nc1ccc(-n2nc(C(F)(F)F)cc2-c2ccc3c(ccc4ccccc43)c2)cc1
# How it was run: as §1
# vorinostat = compound: O=C(CCCCCCC(=O)Nc1ccccc1)NO [vorinostat]
# How it was run: as §1
# silmitasertib = compound: O=C(O)c1ccc2c(c1)nc(Nc1cccc(Cl)c1)c1ccncc12 [silmitasertib]
# How it was run: as §1
# [8] = compound: O=C1NC(=O)C(c2cnc3ccccn23)=C1c1cn2c3c(cc(F)cc13)CN(C(=O)N1CCCCC1)CC2
# How it was run: as §1
# entospletinib = compound: c1cn2cc(-c3ccc4cn[nH]c4c3)nc(Nc3ccc(N4CCOCC4)cc3)c2n1 [entospletinib]
# How it was run: as §1
# UniProt Q8NB46, sequence (Q8NB46 whole entry, looked up): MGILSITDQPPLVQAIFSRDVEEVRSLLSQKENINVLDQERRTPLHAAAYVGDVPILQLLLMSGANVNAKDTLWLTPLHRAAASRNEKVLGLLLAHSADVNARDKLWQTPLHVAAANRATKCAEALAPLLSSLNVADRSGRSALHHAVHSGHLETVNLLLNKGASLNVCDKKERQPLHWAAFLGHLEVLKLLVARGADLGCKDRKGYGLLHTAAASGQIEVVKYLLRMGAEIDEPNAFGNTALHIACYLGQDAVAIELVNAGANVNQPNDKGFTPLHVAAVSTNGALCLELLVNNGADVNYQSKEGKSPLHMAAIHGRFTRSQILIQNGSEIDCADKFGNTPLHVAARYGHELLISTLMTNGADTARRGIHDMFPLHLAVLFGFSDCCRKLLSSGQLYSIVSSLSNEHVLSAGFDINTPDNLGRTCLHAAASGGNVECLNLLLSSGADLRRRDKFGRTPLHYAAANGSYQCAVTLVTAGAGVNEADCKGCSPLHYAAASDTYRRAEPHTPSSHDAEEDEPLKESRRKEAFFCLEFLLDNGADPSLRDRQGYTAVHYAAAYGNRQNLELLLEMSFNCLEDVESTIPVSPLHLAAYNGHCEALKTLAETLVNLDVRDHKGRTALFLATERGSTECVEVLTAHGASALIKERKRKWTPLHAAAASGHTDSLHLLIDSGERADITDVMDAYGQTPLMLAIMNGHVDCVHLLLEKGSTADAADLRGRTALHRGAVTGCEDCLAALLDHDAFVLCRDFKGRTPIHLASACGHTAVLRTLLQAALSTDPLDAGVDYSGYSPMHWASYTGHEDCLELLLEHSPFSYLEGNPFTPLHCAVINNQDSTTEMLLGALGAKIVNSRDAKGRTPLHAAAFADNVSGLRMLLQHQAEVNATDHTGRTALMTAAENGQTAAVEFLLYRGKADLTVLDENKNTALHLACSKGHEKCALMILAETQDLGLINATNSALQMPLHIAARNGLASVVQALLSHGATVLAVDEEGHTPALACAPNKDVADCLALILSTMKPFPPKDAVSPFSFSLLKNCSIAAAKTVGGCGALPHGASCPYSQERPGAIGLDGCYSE
# UniProt Q9ULX6, sequence (Q9ULX6 whole entry, looked up): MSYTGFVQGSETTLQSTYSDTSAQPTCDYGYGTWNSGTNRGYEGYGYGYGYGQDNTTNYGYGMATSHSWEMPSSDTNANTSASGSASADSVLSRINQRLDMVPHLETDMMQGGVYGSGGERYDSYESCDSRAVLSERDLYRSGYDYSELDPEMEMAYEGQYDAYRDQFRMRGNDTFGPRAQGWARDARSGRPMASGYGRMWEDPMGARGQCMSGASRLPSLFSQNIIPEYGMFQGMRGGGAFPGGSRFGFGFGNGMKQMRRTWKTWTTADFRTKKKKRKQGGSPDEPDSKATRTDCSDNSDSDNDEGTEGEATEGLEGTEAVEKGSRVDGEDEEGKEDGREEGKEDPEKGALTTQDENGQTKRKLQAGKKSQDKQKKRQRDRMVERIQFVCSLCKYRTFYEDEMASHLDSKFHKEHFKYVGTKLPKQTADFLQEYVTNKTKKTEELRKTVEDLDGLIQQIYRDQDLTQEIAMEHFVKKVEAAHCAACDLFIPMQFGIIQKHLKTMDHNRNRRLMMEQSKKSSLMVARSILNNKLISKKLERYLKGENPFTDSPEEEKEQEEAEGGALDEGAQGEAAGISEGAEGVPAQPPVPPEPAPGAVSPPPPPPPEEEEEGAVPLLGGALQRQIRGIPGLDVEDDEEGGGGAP
# UniProt Q9NWB6, sequence (Q9NWB6 whole entry, looked up): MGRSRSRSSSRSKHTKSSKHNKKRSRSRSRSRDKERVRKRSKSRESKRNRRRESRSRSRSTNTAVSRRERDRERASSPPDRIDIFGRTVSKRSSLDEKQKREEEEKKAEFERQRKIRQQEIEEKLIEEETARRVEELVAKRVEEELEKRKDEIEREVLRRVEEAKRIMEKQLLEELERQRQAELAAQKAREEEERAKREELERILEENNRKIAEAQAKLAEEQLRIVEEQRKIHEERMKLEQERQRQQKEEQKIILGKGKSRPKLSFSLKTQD
# UniProt O43182, sequence (O43182 whole entry, looked up): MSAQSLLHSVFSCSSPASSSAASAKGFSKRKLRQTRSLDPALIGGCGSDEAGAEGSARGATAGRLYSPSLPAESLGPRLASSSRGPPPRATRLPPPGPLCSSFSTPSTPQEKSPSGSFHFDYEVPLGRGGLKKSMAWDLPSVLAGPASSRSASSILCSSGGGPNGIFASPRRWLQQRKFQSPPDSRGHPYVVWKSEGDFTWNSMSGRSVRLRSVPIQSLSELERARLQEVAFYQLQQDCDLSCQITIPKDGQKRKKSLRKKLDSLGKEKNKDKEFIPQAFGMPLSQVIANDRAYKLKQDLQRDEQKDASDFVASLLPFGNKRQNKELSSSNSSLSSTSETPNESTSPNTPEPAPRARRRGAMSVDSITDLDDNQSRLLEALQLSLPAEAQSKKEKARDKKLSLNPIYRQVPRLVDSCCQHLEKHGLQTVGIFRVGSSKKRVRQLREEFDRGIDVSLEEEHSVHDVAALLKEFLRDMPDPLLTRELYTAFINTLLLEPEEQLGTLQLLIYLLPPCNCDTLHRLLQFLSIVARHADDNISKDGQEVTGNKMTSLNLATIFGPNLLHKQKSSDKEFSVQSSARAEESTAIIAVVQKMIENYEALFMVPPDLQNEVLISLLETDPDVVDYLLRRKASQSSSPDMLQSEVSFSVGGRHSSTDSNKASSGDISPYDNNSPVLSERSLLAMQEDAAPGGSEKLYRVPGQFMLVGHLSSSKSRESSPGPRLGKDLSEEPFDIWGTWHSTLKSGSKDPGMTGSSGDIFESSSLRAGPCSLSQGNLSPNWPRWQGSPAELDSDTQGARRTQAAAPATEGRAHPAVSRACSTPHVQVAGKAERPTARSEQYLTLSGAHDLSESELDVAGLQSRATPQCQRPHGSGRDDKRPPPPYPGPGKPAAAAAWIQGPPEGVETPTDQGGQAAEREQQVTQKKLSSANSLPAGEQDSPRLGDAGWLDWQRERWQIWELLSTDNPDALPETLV
# UniProt P55263, sequence (P55263 whole entry, looked up): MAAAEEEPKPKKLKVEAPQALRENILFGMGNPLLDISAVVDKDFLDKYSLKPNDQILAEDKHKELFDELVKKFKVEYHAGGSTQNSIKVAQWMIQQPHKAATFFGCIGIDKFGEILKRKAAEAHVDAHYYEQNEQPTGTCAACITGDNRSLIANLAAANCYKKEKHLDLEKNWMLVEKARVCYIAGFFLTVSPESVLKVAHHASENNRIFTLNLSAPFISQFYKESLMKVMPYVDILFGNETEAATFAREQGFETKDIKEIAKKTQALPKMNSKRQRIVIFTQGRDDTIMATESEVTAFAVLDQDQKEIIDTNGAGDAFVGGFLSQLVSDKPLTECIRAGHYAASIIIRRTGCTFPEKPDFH
# UniProt O00170, sequence (O00170 whole entry, looked up): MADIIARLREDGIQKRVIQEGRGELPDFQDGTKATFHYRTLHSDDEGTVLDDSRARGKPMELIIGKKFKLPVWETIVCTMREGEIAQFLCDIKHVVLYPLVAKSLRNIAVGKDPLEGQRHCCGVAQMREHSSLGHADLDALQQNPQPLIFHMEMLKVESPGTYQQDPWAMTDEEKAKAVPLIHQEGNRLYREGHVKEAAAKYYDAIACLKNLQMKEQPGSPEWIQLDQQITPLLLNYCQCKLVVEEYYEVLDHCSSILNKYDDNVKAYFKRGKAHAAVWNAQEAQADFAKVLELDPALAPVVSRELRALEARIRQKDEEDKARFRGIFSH
# UniProt Q562R1, sequence (Q562R1 whole entry, looked up): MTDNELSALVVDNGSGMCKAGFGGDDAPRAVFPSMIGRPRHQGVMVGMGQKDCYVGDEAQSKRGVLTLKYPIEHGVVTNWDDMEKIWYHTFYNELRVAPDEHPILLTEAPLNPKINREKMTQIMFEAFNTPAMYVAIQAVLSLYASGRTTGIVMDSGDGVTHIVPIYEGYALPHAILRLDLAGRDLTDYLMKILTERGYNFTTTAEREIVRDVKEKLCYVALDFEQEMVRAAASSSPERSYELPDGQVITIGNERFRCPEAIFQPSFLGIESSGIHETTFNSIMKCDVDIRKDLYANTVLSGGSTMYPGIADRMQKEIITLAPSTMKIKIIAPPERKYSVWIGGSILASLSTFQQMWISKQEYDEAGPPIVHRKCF
# UniProt Q9NXU5, sequence (Q9NXU5 whole entry, looked up): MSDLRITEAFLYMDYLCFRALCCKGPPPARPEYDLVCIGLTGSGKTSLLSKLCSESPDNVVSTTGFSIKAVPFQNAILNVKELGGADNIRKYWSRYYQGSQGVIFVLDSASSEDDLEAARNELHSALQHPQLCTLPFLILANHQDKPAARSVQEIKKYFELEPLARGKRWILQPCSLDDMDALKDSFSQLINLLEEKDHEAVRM
# UniProt Q6NXT1, sequence (Q6NXT1 whole entry, looked up): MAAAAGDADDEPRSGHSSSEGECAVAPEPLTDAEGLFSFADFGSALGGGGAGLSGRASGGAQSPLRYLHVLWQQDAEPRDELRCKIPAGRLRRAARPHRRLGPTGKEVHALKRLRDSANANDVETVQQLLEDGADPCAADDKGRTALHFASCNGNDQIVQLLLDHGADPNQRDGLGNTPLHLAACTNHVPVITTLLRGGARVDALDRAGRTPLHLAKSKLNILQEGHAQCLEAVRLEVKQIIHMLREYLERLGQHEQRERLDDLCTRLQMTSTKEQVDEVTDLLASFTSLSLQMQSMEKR
# UniProt Q9Y303, sequence (Q9Y303 whole entry, looked up): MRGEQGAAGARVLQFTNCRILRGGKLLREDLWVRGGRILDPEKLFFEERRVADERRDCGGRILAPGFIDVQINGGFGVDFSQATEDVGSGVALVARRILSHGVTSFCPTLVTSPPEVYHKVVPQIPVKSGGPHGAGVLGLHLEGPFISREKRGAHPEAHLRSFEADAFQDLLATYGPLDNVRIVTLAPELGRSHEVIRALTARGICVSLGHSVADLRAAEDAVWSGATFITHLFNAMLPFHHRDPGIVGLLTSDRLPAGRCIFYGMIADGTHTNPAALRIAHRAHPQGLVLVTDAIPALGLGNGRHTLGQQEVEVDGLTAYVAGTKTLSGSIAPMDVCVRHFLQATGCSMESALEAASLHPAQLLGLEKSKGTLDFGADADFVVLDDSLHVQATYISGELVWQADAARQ
Target,log2 fold change (nilotinib),log2 fold change [1],log2 fold change (dasatinib),log2 fold change [2],log2 fold change [3],log2 fold change (quisinostat),log2 fold change (tipifarnib),log2 fold change [4],log2 fold change [5],log2 fold change [6],log2 fold change [7],log2 fold change (vorinostat),log2 fold change (silmitasertib),log2 fold change [8],log2 fold change (entospletinib)
ARL15 (UniProt Q9NXU5),-0.008,0.021,-0.063,-0.046,0.036,0.024,0.031,-0.034,0.021,0.022,0.007,-0.109,0.016,-0.029,0.014
ANKRD54 (UniProt Q6NXT1),0.053,-0.003,-0.013,0.05,-0.018,-0.024,0.019,-0.013,0,0.04,0.023,-0.245 (active),0.007,-0.076,-0.006
APEX1 (UniProt P27695),0.045,-0.037,0.002,-0.027,0.018,0.016,0.001,0.021,-0.011,-0.008,0.007,-0.15,0.026,-0.001,-0.002
ACTBL2 (UniProt Q562R1),0.32,-0.036,-0.075,0.139,-0.067,0.184,0.087,-0.03,-0.008,0.006,-0.116,-0.154,0.039,0.019,-0.083
ARGLU1 (UniProt Q9NWB6),-0.012,-0.007,0.058,-0.018,0.096,0.022,-0.043,-0.133,-0.012,0.016,0.01,0.116,0.008,-0.067,-0.054
AKAP8L (UniProt Q9ULX6),-0.267 (active),0.022,-0.062,0.016,0.037,-0.024,-0.011,0.055,0.002,0.028,-0.045,-0.213,-0.001,-0.078,-0.019
ACLY (UniProt P53396),-0.005,-0.016,-0.026,-0.005,0.021,0.002,0.016,-0.004,0.018,0.014,-0.008,-0.029,0.012,-0.018,0.014
ACADS (UniProt P16219),0.278 (active),-0.04,-0.002,-0.025,0.033,-0.009,-0.018,0.032,0.01,0.017,-0.005,0.217,-0.089,0.017,-0.021
ANKRD52 (UniProt Q8NB46),0.041,0.003,-0.048,-0.026,-0.045,-0.037,-0.017,0.005,-0.056,-0.028,-0.043,-0.491 (active),0.063,-0.023,-0.057
ARFGAP1 (UniProt Q8N6T3),0.159,0.1,-0.03,-0.016,-0.043,-0.004,-0.475 (active),0.063,-0.032,-0.111,0.063,0.253,-0.066,-0.12,0.038
ADK (UniProt P55263),-0.028,0.075,0.463,0.046,-0.005,-0.062,0.324,-0.023,-0.015,0.016,-0.049,-0.052,0.073,0.262,-0.027
ACYP1 (UniProt P07311),-0.014,0.019,0.022,-0.028,0.014,0.024,0.019,-0.029,-0.013,0.039,-0.015,0.127,-0.028,-0.002,0.008
ABCD3 (UniProt P28288),0.019,0.093,-0.063,-0.184,0.031,0.074,-0.025,0.016,-0.054,0.087,-0.019,-0.164,0.113,-0.08,0.034
ANP32E (UniProt Q9BTT0),0.075,0.025,0.015,0.028,-0.038,0.016,-0.02,-0.011,-0.065,0.023,0.021,0.217,-0.029,-0.011,0.012
ARHGAP6 (UniProt O43182),-0.003,-0.014,-0.102,0,0.052,-0.019,0.02,0.034,-0.025,-0.039,0.058,-0.346 (active),0.089,0.025,0.004
AK2 (UniProt P54819),0.003,-0.006,0.079,-0.013,-0.022,0.024,0.007,-0.066,0.013,0.004,0.024,0.159,0.007,-0.005,0.012
ACIN1 isoform 5 (UniProt Q9UKV3),0.017,-0.018,-0.012,0.001,0.008,0.011,0,-0.063,0.024,0.01,0.035,0.007,0.001,-0.012,-0.003
ABHD11 (UniProt Q8NFV4),-0.001,-0.021,-0.005,-0.044,0.079,0.081,0.042,-0.016,0.04,-0.003,-0.001,0.195,0.324 (active),0.003,0.05
AIP (UniProt O00170),0.024,-0.001,0.018,0.028,0.008,0.007,0.027,-0.011,-0.016,0.024,-0.001,-0.061,-0.032,0.003,-0.003
AFF4 (UniProt Q9UHB7),-0.039,-0.068,0.005,0.012,0.023,0.02,0.065,0.032,-0.026,0.022,-0.119,0.078,-0.04,-0.031,-0.088
AMDHD2 isoform 3 (UniProt Q9Y303),0.011,-0.076,-0.043,-0.027,0.026,0.035,0.01,-0.011,-0.022,0.002,0.038,0.088,-0.004,-0.002,0.056
